Laboratory results: publication PMC7819943, “Rice protein-binding microarrays: a tool to detect cis-acting elements near promoter regions in rice”
The full ranking holds about 39,000 sequences; the median of “fluorescence intensity (a.u.)” is about 4,300, and the highest 2% start at about 39,000. For the sample, the highest values were picked, then their nearest neighbours and some sequences at random.

Each sequence was assayed against T1, OsSMF1 (Oryza sativa, UniProt Q6ZLB0 1-436) (assay: protein-binding microarray (RPBM); PBS, 2% BSA, 51.3 ng/ul salmon testes DNA, 50 uM zinc acetate, 200 nM TF, 25 C, 1 h; high values mean tight binding). Conditions: protein: recombinant; tags: N-terminal polyhistidine and DsRed monomer fusion (pET32a); chain copies: 2; label: CyDye5-dUTP incorporated in the synthesized complementary strand; 3' TTTTT single-stranded linker to array surface; dsDNA, one strand shown.
T1 sequence: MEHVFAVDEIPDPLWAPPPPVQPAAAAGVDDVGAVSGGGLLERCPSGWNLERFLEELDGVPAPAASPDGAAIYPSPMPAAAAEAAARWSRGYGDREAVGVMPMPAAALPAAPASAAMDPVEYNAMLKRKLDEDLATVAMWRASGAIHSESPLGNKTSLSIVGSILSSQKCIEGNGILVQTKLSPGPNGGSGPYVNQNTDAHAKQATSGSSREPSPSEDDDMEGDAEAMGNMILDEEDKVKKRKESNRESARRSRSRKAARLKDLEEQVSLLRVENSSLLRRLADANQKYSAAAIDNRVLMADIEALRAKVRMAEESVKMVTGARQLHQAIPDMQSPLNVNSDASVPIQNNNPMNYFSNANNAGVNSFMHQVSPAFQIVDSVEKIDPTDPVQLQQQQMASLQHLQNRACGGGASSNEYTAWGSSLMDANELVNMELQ
How it was run: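 Transcription factors were made in E. coli BL21-CodonPlus as N-terminal fusions to a polyhistidine tag and DsRed, then purified on Ni–NTA. After primer extension with Cy5-dUTP and blocking with 2% BSA, a custom Agilent array was exposed for 1 h at 25 °C to 200 nM protein in PBS, 2% BSA, salmon testes DNA and 50 µM zinc acetate. Washed arrays were scanned on an Axon 4000B, and the binding signal is per-feature fluorescence intensity in arbitrary units.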
For “AATTACAGATTCCGTCAGAAAACTGTGAGACAGATTTATTCGGAGTCACCTAGTGCAG”, the binding signal was 3290 fluorescence intensity (a.u.).
With “ACATGTGGGTCCTGTTGACATGTAGGTGCCACCTTGGCATCGGAGTCACCTAGTGCAG” the binding signal was 4440 fluorescence intensity (a.u.).
“GGGATAAAGAGAGGATGACACGTGGGACCCACATGTCAGCCGGAGTCACCTAGTGCAG” was tested, and the binding signal was 12400 fluorescence intensity (a.u.).
In the case of “AATAGCTCTCTCCTCAGTCTCTCACGGCCTCATCACCACCCGGAGTCACCTAGTGCAG”, the binding signal is reported as 3170 fluorescence intensity (a.u.).
For “GGCGGAGAGGGTATGGACAACAGCGCCGAGGTGGCGTGGCCGGAGTCACCTAGTGCAG”, the binding signal was 5480 fluorescence intensity (a.u.).
“CCTTTTATCCGCTCTACGGACGCAGTCCACGTCAGCCGACCGGAGTCACCTAGTGCAG” was tested, and the binding signal was 39200 fluorescence intensity (a.u.).
For “CCACCAGCCCGGTGGGATCCCGCCACGTCAGCGTGACCCGCGGAGTCACCTAGTGCAG”, the binding signal was 22600 fluorescence intensity (a.u.).
“ATTGAAGCCTATTTATTGGTAATACGTAATCTAGATTTGACGGAGTCACCTAGTGCAG” was tested, and the binding signal was 3700 fluorescence intensity (a.u.).
In the case of “CGAACATAAGTTAGTGACGCATGCCTCAAAATGAAAAGGACGGAGTCACCTAGTGCAG”, the binding signal is reported as 41400 fluorescence intensity (a.u.).
With “CATGCTATGTGCTCAAAGGGCAACGGTCGACGTGTGCCTTCGGAGTCACCTAGTGCAG” the binding signal was 4110 fluorescence intensity (a.u.).
In the case of “AATTTGGATTTGAATTATATCTGATTCAAATTTGAATTTGCGGAGTCACCTAGTGCAG”, the binding signal is reported as 3270 fluorescence intensity (a.u.).
“ATAATCTTCAGAGATCTCCTTGCCTGAAGTGTCTTATGTTCGGAGTCACCTAGTGCAG” was tested, and the binding signal was 42500 fluorescence intensity (a.u.).
For “GTTCCACATGTCATCCTCTCCCTTTCTTCTTCCTCCCCTCCGGAGTCACCTAGTGCAG”, the binding signal was 3930 fluorescence intensity (a.u.).
For “AGCGGCAGTAGCAAGGGAGCTAGGCCCCGAAGGAAAACCGCGGAGTCACCTAGTGCAG”, the binding signal was 46000 fluorescence intensity (a.u.).
For “CCGGTCGTCCGTCAGCATCCTCTCTTCCGTTGGTCATCCTCGGAGTCACCTAGTGCAG”, the binding signal was 4550 fluorescence intensity (a.u.).
For “TTGTGATGTCCACGTATTCAGGATTAGACCACAGGCCCGGCGGAGTCACCTAGTGCAG”, the binding signal was 8170 fluorescence intensity (a.u.).
For “ATCCATAACTATGTAACGTCATAGCCACCCAGCCTCGCTTCGGAGTCACCTAGTGCAG”, the binding signal was 5580 fluorescence intensity (a.u.).
In the case of “TTATTTTGGTCAGTTGAAGTGTGGAAAATGGTGAAAATCTCGGAGTCACCTAGTGCAG”, the binding signal is reported as 3880 fluorescence intensity (a.u.).
In the case of “GGATTAATTAGTCTCAAAAGATTCGTCTCGCGGTTTCCAGCGGAGTCACCTAGTGCAG”, the binding signal is reported as 29400 fluorescence intensity (a.u.).
With “CAGGTGGTGGTGGCCATTAGTTAGTGGCAAATGTGGAAGGCGGAGTCACCTAGTGCAG” the binding signal was 3220 fluorescence intensity (a.u.).
“AGATTTGTGCTCTGACCCACTTCACTCACTTAGTCTCTAGCGGAGTCACCTAGTGCAG” was tested, and the binding signal was 3630 fluorescence intensity (a.u.).
“TCCCCACATCACCCAACACGAGCTCACCACCACCACCACCCGGAGTCACCTAGTGCAG” was tested, and the binding signal was 3500 fluorescence intensity (a.u.).
With “GATGGGCCCACCCGTCATCCACACGAGGGCCACGCCTTGCCGGAGTCACCTAGTGCAG” the binding signal was 3380 fluorescence intensity (a.u.).
“TACGATGAGTCATTTATTGATTATTGTATTAATGTTCCTTCGGAGTCACCTAGTGCAG” was tested, and the binding signal was 11500 fluorescence intensity (a.u.).
With “CGTGAAAGTGCTTCGAAAGGTGTCAGCAGGTGCGCGGAGCCGGAGTCACCTAGTGCAG” the binding signal was 3530 fluorescence intensity (a.u.).
For “TGTTCATCCAAGGAGATTATCAGGTTGTTTGTATATATAACGGAGTCACCTAGTGCAG”, the binding signal was 26400 fluorescence intensity (a.u.).
In the case of “ATACTAATAGTATAGTAAGCAACTATTGTATGAATTGGCTCGGAGTCACCTAGTGCAG”, the binding signal is reported as 3740 fluorescence intensity (a.u.).
For “GTAGAATTATAAAATATATTGTGTACACAATAGGTTTATGCGGAGTCACCTAGTGCAG”, the binding signal was 3330 fluorescence intensity (a.u.).
In the case of “TTTCTCGGAATTTCTGGAAATTTTCTTGGAATTAGTAGAACGGAGTCACCTAGTGCAG”, the binding signal is reported as 65500 fluorescence intensity (a.u.).
For “AGAATTTTGCAGACCGAGGCTTGGCCACCGAGGCGCAAGCCGGAGTCACCTAGTGCAG”, the binding signal was 3790 fluorescence intensity (a.u.).
With “ACCCAACGGTGATGATGTCAGCTGACGTGGCGCCCCGGAGCGGAGTCACCTAGTGCAG” the binding signal was 40500 fluorescence intensity (a.u.).
“TCGCCACCGCCACGTCATCTCCCCACCCTCCTCCTCTTCCCGGAGTCACCTAGTGCAG” was tested, and the binding signal was 44700 fluorescence intensity (a.u.).
With “GCGCGCGCGCGCGGGCATAGGCGACGCCGCGACGGTGCGGCGGAGTCACCTAGTGCAG” the binding signal was 3890 fluorescence intensity (a.u.).
For “AAAATTTATTCATCCATCGTCATAATTTTAATTATATGCACGGAGTCACCTAGTGCAG”, the binding signal was 4150 fluorescence intensity (a.u.).
In the case of “CGTACGGATATGCCCACGTGGCGAAGTCCCACGACGCCACCGGAGTCACCTAGTGCAG”, the binding signal is reported as 9930 fluorescence intensity (a.u.).
In the case of “CATAATTTTAGGTATCGCTAGGATTTAATTTACACTGTAGCGGAGTCACCTAGTGCAG”, the binding signal is reported as 3370 fluorescence intensity (a.u.).
For “GATTGGTAGTATTTAGTTGTGTATAATGTATTATTAGGTTCGGAGTCACCTAGTGCAG”, the binding signal was 3720 fluorescence intensity (a.u.).
For “CACTCCGGCGTGACGGAGCCCTTCCCCGATGTGATGCCTACGGAGTCACCTAGTGCAG”, the binding signal was 32600 fluorescence intensity (a.u.).
In the case of “GGTGCAGTTCATCATATGTGTTAGACTAATTGAGTAATTGCGGAGTCACCTAGTGCAG”, the binding signal is reported as 36500 fluorescence intensity (a.u.).
In the case of “TACTTATGTAAAAGGATTGATTTAAGAGAATGGTCCAAACCGGAGTCACCTAGTGCAG”, the binding signal is reported as 44100 fluorescence intensity (a.u.).
“GCTACATTTTCGTCGACGTACGTCAGTGACACATGAACTACGGAGTCACCTAGTGCAG” was tested, and the binding signal was 4800 fluorescence intensity (a.u.).
With “CGGTTGAATTGTTCTTGGCATCATCGGGTGTAACCGTGTACGGAGTCACCTAGTGCAG” the binding signal was 3350 fluorescence intensity (a.u.).
